Activity calls are given as the source filed them.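 How the source made its calls, unless noted: active means mean z-score across replicates of 1.96 or higher in either the MELAS or the Rieske mutant cell line; inactive means the rest.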 Where a SMILES comes first, the peptide text is derived from it.
Assays:
[1] = sensitizers of A549 cells to miR-34 induction, primary screen, imaging, A549 dox-inducible miR-34, nuclei and caspase counts (AID 1347080;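 active means compounds whose cell count with miR-34 switched on is under 0.7 times the count with it off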); conditions: A549 miR-34 inducible, Hoechst nuclei count, 48 h
[2] = survival rescue of mitochondrial mutant cells in low glucose, primary screen, MELAS cybrids, Rieske KO mouse fibroblasts, CellTiter-Glo (AID 1508586);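 further: z relative to plate mean and SD of compound and empty wells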
[3] = stronger effect = lower value, cell number ratio, induced over uninduced
[4] = measured here: relative caspase fold change +Dox/-Dox
[5] = measured here: total cells with miR-34 induction, stronger effect = lower value
[6] = measured here: total cells without miR-34 induction
[7] = MELAS cybrid survival, CellTiter-Glo 48 h, stronger effect = higher value
[8] = Rieske KO mouse fibroblast survival, CellTiter-Glo 72 h
Further: test concentration not given here.

Row | Structure (SMILES) | fold change [1, 3] | fold change [1, 4] | cell count [1, 5] | cell count [1, 6] | z-score [2, 7] | z-score [2, 8]
1 | CCC[C@@H]1OC2C[C@H]3[C@@H]4CCC5=CC(=O)C=C[C@]5(C)[C@@H]4C(O)C[C@]3(C)[C@@]2(C(=O)CO)O1 (some centres not stated) | 1.01 (inactive) | 0.72 | 3350 | 3330 | -0.541 (inactive) | -0.57
2 | OCC(CO)NC1C[C@@](O)(CO)C(O)C(O)C1O (some centres not stated) | 0.838 (inactive) | 1.1 | 8490 | 10100 | -0.052 (inactive) | -0.122
3 | CCOC(=O)c1ccc(NC2CCCCC2)c(N)c1 | 0.937 (inactive) | 0.358 | 7670 | 8180 | -0.371 (inactive) | 0.61
4 | CS(=O)(=O)c1ccc(C(O)C(CO)NC(=O)C(Cl)Cl)cc1 (configuration not stated) | 0.959 (inactive) | 1.06 | 8650 | 9010 | -0.348 (inactive) | 0.589
5 | CC[C@]1(O)C[C@@H]2CN(CCc3c([nH]c4ccccc34)[C@@](C(=O)OC)(c3cc4c(cc3OC)N(C=O)[C@@H]3[C@@]45CCN4CC=C[C@@](CC)(C(OC(C)=O)[C@]3(O)C(=O)OC)[C@H]45)C2)C1 (some centres not stated) | 1.22 (inactive) | 0.801 | 1340 | 1100 | 0.317 (inactive) | -1.38
6 | COC1C=CC=C(C)C(=O)NC2=CC(=O)C(NCCN(C)C)=C(CC(C)CC(OC)C(O)C(C)C=C(C)C1OC(N)=O)C2=O (configuration not stated) | 1.03 (inactive) | 1.2 | 1450 | 1410 | 2.44 (active) | -2.5
7 | NC(=O)N1CCC(CC(=O)N2CCC(C3c4ncc(Br)cc4CCc4cc(Cl)cc(Br)c43)CC2)CC1 (configuration not stated) | 1.04 (inactive) | 0.678 | 5310 | 5110 | -0.458 (inactive) | 0.637
8 | O=C(NCC(O)CO)c1ccncc1Nc1ccc(I)cc1F (configuration not stated) | 1.05 (inactive) | 0.75 | 3270 | 3120 | -0.688 (inactive) | -1.18
9 | O=C(NS(=O)(=O)c1ccc(Br)s1)c1ccc(Cl)cc1Cl | 0.902 (inactive) | 0.488 | 7360 | 8160 | -0.252 (inactive) | -0.754
10 | COc1cc(C(C)=O)ccc1O | 0.901 (inactive) | 0.815 | 7660 | 8500 | -0.427 (inactive) | -0.0762
11 | Cc1[nH]c2ccccc2c1CCNC(=O)c1cccs1 | 0.913 (inactive) | 0.438 | 7830 | 8570 | -0.422 (inactive) | 0.75
12 | COC1=CC(=O)CC(C)[C@@]12Oc1c(Cl)c(OC)cc(OC)c1C2=O (some centres not stated) | 0.974 (inactive) | 0.639 | 8290 | 8510 | -0.169 (inactive) | -0.138
13 | CC(C)C(N)C(=O)OCC(CO)OCN1C=NC2C(=O)NC(N)=NC21 (configuration not stated) | 0.916 (inactive) | 0.625 | 8420 | 9190 | -0.0737 (inactive) | -0.153
14 | Nc1cc(F)ccc1NC(=O)C=Cc1cnn(CC=Cc2ccccc2)c1 | 0.91 (inactive) | 0.53 | 6990 | 7680 | -0.402 (inactive) | -2.77
15 | O=C(O)C1=COC(OC2OC(CO)C(O)C(O)C2O)[C@@H]2C(CO)=CC[C@H]12 (some centres not stated) | 0.954 (inactive) | 1.02 | 9820 | 10300 | -0.392 (inactive) | 0.447
16 | CC(NCc1ccc(OCc2cccc(F)c2)cc1)C(N)=O (configuration not stated) | 0.935 (inactive) | 1.08 | 7820 | 8360 | -0.428 (inactive) | 0.667
17 | C[C@@]12C(=O)N(c3ccc(C(=O)Nc4cccc5cccnc45)cc3)C(=O)[C@@H]1C1C=CC2C1 (some centres not stated) | 1.75 (inactive) | 0.793 | 7280 | 4160 | 0.0501 (inactive) | -0.119
18 | N#CC(=C1SCC(c2ccc(Cl)cc2Cl)S1)n1ccnc1 (configuration not stated) | 0.898 (inactive) | 1.64 | 8130 | 9050 | -0.162 (inactive) | -0.0913
19 | Cc1ccc(NCCCc2ccccc2)c(N)c1 | 0.882 (inactive) | 0.496 | 7500 | 8510 | -0.425 (inactive) | 0.263
20 | CC1CN(CC(=O)Nc2ccc3c(c2)Cc2cccc(-c4cc(=O)cc(N5CCOCC5)o4)c2S3)CC(C)O1 (configuration not stated) | 0.994 (inactive) | 1.1 | 5760 | 5800 | 2.51 (active) | 1.29
21 | COc1cc2c(cc1-c1c(C)noc1C)ncc1[nH]c(=O)n(C(C)c3ccccn3)c12 (configuration not stated) | 0.947 (inactive) | 0.831 | 7600 | 8030 | 0.365 (inactive) | -1.83
22 | O=c1ncccn1C1OC(CO)C(O)C1O (configuration not stated) | 0.912 (inactive) | 0.461 | 8580 | 9410 | -0.447 (inactive) | -1.06
23 | CC(=O)ON=C1C(=O)N(Cc2cc(Cl)ccc2Cl)c2ccc(Cl)cc21 | 0.848 (inactive) | 0.441 | 7100 | 8370 | -0.0209 (inactive) | 1.12
24 | NC(=O)c1ncn(C2OC(CO)C(O)C2O)c1N (configuration not stated) | 0.801 (inactive) | 0.953 | 7500 | 9360 | 0.179 (inactive) | 0.0953

Row | Structure (SMILES) | fold change [1, 3] | fold change [1, 4] | cell count [1, 5] | cell count [1, 6] | z-score [2, 7] | z-score [2, 8]
25 | CCCC1CC(C(=O)NC(C(C)O)[C@@H]2OC(SC)C(O)C(O)C2O)N(C)C1 (some centres not stated) | 0.883 (inactive) | 0.66 | 9270 | 10500 | -0.388 (inactive) | -0.162
26 | CC(CCC(=O)O)C1CC[C@H]2[C@@H]3CC[C@@H]4CC(O)CC[C@]4(C)[C@H]3CC[C@]12C (some centres not stated) | 0.884 (inactive) | 1.13 | 7640 | 8650 | -0.0806 (inactive) | -0.272
27 | CC#C[C@@]1(O)CC[C@H]2[C@@H]3CCC4=CC(=O)CCC4=C3C(c3ccc(N(C)C)cc3)C[C@@]21C (some centres not stated) | 0.891 (inactive) | 1.53 | 6640 | 7460 | -0.469 (inactive) | 0.644
28 | CN(C)C(=O)C(O)C(Cc1ccccc1)NC(=O)c1cc2cc(Cl)ccc2[nH]1 (configuration not stated) | 0.959 (inactive) | 0.88 | 8860 | 9230 | -0.337 (inactive) | 0.715
29 | COc1ccc(CCc2nc3cc(-c4c(C)noc4C)ccc3n2CC(C)N2CCOCC2)cc1Cl (configuration not stated) | 0.88 (inactive) | 0.277 | 7240 | 8230 | -0.0999 (inactive) | -1.46
30 | N#CC(=C(N)Sc1ccc(N)cc1)c1ccccc1C(F)(F)F | 0.906 (inactive) | 0.881 | 4690 | 5170 | -0.31 (inactive) | 0.82
31 | Cc1cc(N2CCOCC2)cc2[nH]c(-c3c(NCC(O)c4cccc(Cl)c4)cc[nH]c3=O)nc12 (configuration not stated) | 1.08 (inactive) | 0.775 | 928 | 858 | -0.143 (inactive) | -0.73
32 | O=C1c2ccc(Nc3ccc(F)cc3F)cc2CCc2ccc(OCC(O)CO)cc21 (configuration not stated) | 0.924 (inactive) | 0.413 | 6890 | 7450 | -0.55 (inactive) | 0.56
33 | CC(=O)C1CC[C@H]2[C@@H]3CC=C4CC(O)CC[C@]4(C)[C@@H]3CC[C@]12C (some centres not stated) | 0.983 (inactive) | 0.867 | 7780 | 7910 | -0.328 (inactive) | 0.251
34 | COC(=O)C(Cc1ccccc1)NC(=O)C(N)CC(=O)O (stereo not drawn) (H-Asp-Phe-OMe; configuration not given here) | 0.938 (inactive) | 0.532 | 8220 | 8770 | -0.285 (inactive) | -0.555
35 | COc1ccc(-c2cc(=O)c3c(O)cc(OC4OC(COC5OC(C)C(O)C(O)C5O)C(O)C(O)C4O)cc3o2)cc1O (configuration not stated) | 0.912 (inactive) | 0.985 | 7570 | 8300 | -0.28 (inactive) | 0.179
36 | CN1CCN(S(=O)(=O)c2ccc(-c3cnc(N)c(C(=O)Nc4cccnc4)n3)cc2)CC1 | 0.893 (inactive) | 0.445 | 2390 | 2680 | 0.891 (inactive) | -1.29
37 | O=C(C=Cn1cnc(-c2cc(C(F)(F)F)cc(C(F)(F)F)c2)n1)NNc1cnccn1 | 1.07 (inactive) | 0.543 | 2320 | 2170 | -0.213 (inactive) | -7.28
38 | O=C(C=Cc1ccc(O)c(O)c1)c1ccc(O)cc1O | 0.953 (inactive) | 0.45 | 8780 | 9210 | -0.304 (inactive) | -0.063
39 | c1ccc(NCc2ccc(CNc3ccccn3)cc2)nc1 | 0.944 (inactive) | 0.525 | 7360 | 7790 | -0.161 (inactive) | -0.0229
40 | CC1CC(C(=O)O)C2CC[C@]3(C)C(=CC[C@H]4[C@@]5(C)CCC(O)C(C)(C)[C@@H]5CC[C@]43C)[C@H]2C1C (some centres not stated) | 0.867 (inactive) | 0.88 | 8220 | 9470 | -0.234 (inactive) | 0.804
41 | Nc1nc(N)c2nc(-c3cccc(O)c3)cnc2n1 | 0.989 (inactive) | 0.893 | 6340 | 6410 | 1.29 (inactive) | -0.0279
42 | CC1=C(C(=O)OC2CCCCC2)C(c2ccc([N+](=O)[O-])cc2)C2=C(CC(C)(C)CC2=O)N1 (configuration not stated) | 1.46 (inactive) | 0.547 | 1480 | 1010 | -0.282 (inactive) | -2.79
43 | NC(=O)C(CCC(F)(F)F)N(Cc1ccc(-c2ncon2)cc1F)S(=O)(=O)c1ccc(Cl)cc1 (configuration not stated) | 0.918 (inactive) | 0.873 | 6710 | 7310 | -0.464 (inactive) | 0.74
44 | CC1CC=CC=CC=CC=CC(O[C@@H]2OC(C)C(O)C(N)C2O)C[C@@H]2O[C@](O)(CC(O)C[C@H]3OC3C=CC(=O)O1)CC(O)C2C(=O)O (some centres not stated) | 0.876 (inactive) | 1.14 | 7260 | 8280 | -0.47 (inactive) | -0.427
45 | CN(C)C(CCOc1cccc2ccccc12)c1ccccc1 (configuration not stated) | 0.873 (inactive) | 1.7 | 6850 | 7850 | -0.416 (inactive) | 0.392
46 | O=C(O)CCCCC1SC[C@@H]2NC(=O)N[C@H]12 (some centres not stated) | 0.883 (inactive) | 0.431 | 8160 | 9250 | -0.0238 (inactive) | -0.137
47 | CC(Oc1cc(-n2cnc3ccc(CN4CCN(C)CC4)cc32)sc1C(N)=O)c1ccccc1C(F)(F)F (configuration not stated) | 1.2 (inactive) | 0.688 | 1290 | 1080 | 0.375 (inactive) | 1.78

Source: PubChem BioAssay
